{"source": "PubChem BioAssay (Tox21)", "note": "Records with an inconclusive call do not appear. Entries that show only a call come without a potency. Unmarked numbers belong to inactive results. Activity calls are given as the source filed them. The call rests on the fitted dose curve. Potency means the concentration at half of the fitted maximal effect."}
{"target": "Beta-2 adrenergic receptor (Homo sapiens) (UniProt P07550)", "sequence (P07550 whole entry, looked up)": "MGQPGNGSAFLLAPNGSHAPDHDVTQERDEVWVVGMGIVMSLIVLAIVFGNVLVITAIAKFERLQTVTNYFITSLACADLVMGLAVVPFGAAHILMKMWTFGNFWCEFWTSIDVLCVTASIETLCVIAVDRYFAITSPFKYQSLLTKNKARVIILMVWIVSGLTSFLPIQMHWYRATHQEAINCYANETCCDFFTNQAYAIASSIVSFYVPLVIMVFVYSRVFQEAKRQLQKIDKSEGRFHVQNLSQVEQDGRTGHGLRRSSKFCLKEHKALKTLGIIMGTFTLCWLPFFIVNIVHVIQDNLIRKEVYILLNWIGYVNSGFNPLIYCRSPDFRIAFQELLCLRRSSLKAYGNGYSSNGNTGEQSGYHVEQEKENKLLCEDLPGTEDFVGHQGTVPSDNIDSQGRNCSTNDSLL", "assay": "Adrenergic beta2 receptor (ADRB2) small molecule antagonists, cell-based qHTS assay (AID 1963592); further: nearly all actives have a fitted effect of over 50% in size", "conditions": "CHO-ADRB2 cells, isoproterenol-stimulated cAMP HTRF ratio, 0.5 h; series mostly up to 92.4 µM; activity change, negative = inhibition: at the top concentration", "source_text": "U.S. Tox21 Program National Center for Advancing Translational Sciences [NCATS] Division of Preclinical Innovation [DPI] U.S. Environmental Protection Agency [EPA] National Institutes of Environmental Health Sciences [NIEHS] National Toxicology Program [NTP] U.S. Food and Drug Administration [FDA] Tox21 Assay Overview: Beta adrenergic receptors (Beta-ARs) belong to the G-protein coupled receptor (GPCR) superfamily, includes three subtypes - beta1, beta2, and beta3. Beta1-AR is the predominant receptor subtype expressed in the heart, and beta2-AR is expressed in the kidney, lung, blood vessel and in the heart, and beta3 is found in the adipocytes. Beta1 and 2 ARs couple to Gs protein and elevate cyclic adenosine mono phosphate (cAMP), which activates protein kinase A and leads to the downstream signaling responsible for the physiological actions. Beta-AR agonists or antagonists are the most prescribed therapeutic agents for heart failure and asthma, and these were one of the first target receptors for the rational drug design. Tox21 10K compound library was screened using the cAMP-Gs dynamic assay (Cisbio Bioassays, Shelton, CT) to identify agonists/antagonists of the Gs-coupled human adrenergic, beta2 receptor (ADRB2) in the CHO-ADRB2 cell line (Codex BioSolutions, Inc. Gaithersburg, MD), which stably over-expresses ADRB2. The principle of cAMP-Gs dynamic assay is based on HTRF technology, which facilitates the fluorescence resonance energy transfer (FRET) between donor Europium cryptate and acceptor d2-labeled cAMP. The cAMP generated within cells competes with the red acceptor, d2-labled cAMP, for binding to the monoclonal anti-cAMP-cryptate (Europium donor). An increase in intracellular cAMP leads to the disruption of FRET signal, and the signal is inversely proportional to the cAMP concentration. Propranolol HCl (Sigma-Aldrich, St. Louis, MO) was used as a positive control in the screening.\nTox21 Assay Protocol Summary: CHO-ADRB2 cells were dispensed at 1,000/well in 4uL assay medium into white/solid 1536-well plates (Greiner Bio-One North America Inc., Monroe, NC) using a Multidrop Combi dispenser (ThermoFisher Scientific, Waltham, MA). The assay plates were incubated at 37C and 5% CO2 for an overnight (18-20hr). Then positive control and test compounds dissolved in DMSO were transferred to the assay plates at 23nL using a Pintool station (Wako, San Diego, CA). Following the compound and positive control transfer, 1uL agonist-stimulation mix containing 1nM Isoproterenol HCl, 100uM IBMX and 25uM Ro-20-1724 was added to each well of the assay plates using BioRAPTR Flying Reagent Dispenser (FRD, Beckman Coulter, Brea, CA). The assay plates were incubated at room temperature for 0.5hr. Then 2.5ul each d2-labled cAMP and anti-cAMP-cryptate solutions were added separately to each well of the assay plates using an FRD and the assay plates were incubated at room temperature for 1hr. The fluorescence signal was measured at two different wavelengths (665nm and 615nm) using an Envision plate reader (Perkin Elmer, Shelton, CT). Data were expressed as the ratio of 665 nm/615 nm."}
{"smiles": "O=c1oc2ccccc2c(O)c1C(CC(O)c1ccc(-c2ccc(Br)cc2)cc1)c1ccccc1", "note": "(stereo not given)", "Potency": "inactive"}
{"smiles": "Nc1ccc(Cc2ccc(N)cc2)cc1", "Potency": "inactive"}
{"smiles": "CC1(C)[C@H](C(=O)O[C@H](C#N)c2cccc(Oc3ccccc3)c2)[C@@H]1C=C(Br)Br", "Potency": "inactive"}
{"smiles": "C=CCc1ccc(OC)cc1", "Potency": "inactive"}
{"smiles": "CCCC(=O)Cl", "activity change, negative = inhibition": "-7.52%"}
{"smiles": "Sc1ccccc1", "Potency": "inactive"}
{"smiles": "[Cl-].[Cl-].[Hg+2]", "Potency": "48.3 µM (active)"}
{"smiles": "ClC(Cl)(Cl)C(Cl)(Cl)Cl", "activity change, negative = inhibition": "-4.63%"}
{"smiles": "C=CCN=C=S", "Potency": "inactive"}
{"smiles": "CC1(C)Cc2cccc(O)c2O1", "Potency": "inactive"}
{"smiles": "ClCCOCOCCCl", "activity change, negative = inhibition": "0.811%"}
{"smiles": "O=C(O)COc1ccc(Cl)cc1Cl", "Potency": "inactive"}
{"smiles": "COC(C)(C)C", "activity change, negative = inhibition": "-6.47%"}
{"smiles": "Clc1ccc(C(c2ccccc2Cl)C(Cl)(Cl)Cl)cc1", "note": "(stereo not given)", "Potency": "inactive"}
{"smiles": "CCOP(=S)(OCC)Oc1ccc2c(C)c(Cl)c(=O)oc2c1", "activity change, negative = inhibition": "-12.3% [at 42.5 µM]"}
{"smiles": "CC(C)CC(C)(c1ccc(O)cc1)c1ccc(O)cc1", "activity change, negative = inhibition": "-12.7%"}
{"smiles": "O=C1CC(=O)NC(=O)N1", "activity change, negative = inhibition": "11.7%"}
{"smiles": "COc1ccc2c3c1O[C@H]1[C@H](O)CC[C@H]4[C@@H](C2)N(C)CC[C@@]341", "activity change, negative = inhibition": "-0.804%"}
{"smiles": "COc1ccc(CO)cc1", "Potency": "inactive"}
{"smiles": "CC(C)(C)C(O)(CCc1ccc(Cl)cc1)Cn1cncn1", "note": "(stereo not given)", "Potency": "inactive"}
{"smiles": "OCCOc1ccccc1", "Potency": "inactive"}
{"smiles": "Nc1ccc(-c2ccc(N)c(Cl)c2)cc1Cl", "Potency": "inactive"}
{"smiles": "Cc1ccccc1N", "Potency": "inactive"}
{"smiles": "CCCN(CCC)N=O", "Potency": "inactive"}
{"smiles": "CC1OC(C)OC(C)O1", "note": "(stereo not given)", "Potency": "inactive"}
{"smiles": "COCC(=O)N(c1c(C)cccc1C)C(C)C(=O)OC", "note": "(stereo not given)", "Potency": "inactive"}
{"smiles": "O=S(=O)(Oc1ccc(Cl)cc1)c1ccc(Cl)cc1", "Potency": "inactive"}
{"smiles": "CCCCc1c(C)nc(NCC)[nH]c1=O", "activity change, negative = inhibition": "-9.78%"}
{"smiles": "CC(O)CN1CCN(CC(=O)[O-])CCN(CC(=O)[O-])CCN(CC(=O)[O-])CC1.[Gd+3]", "note": "(stereo not given)", "activity change, negative = inhibition": "1% [at 42.5 µM]"}
{"smiles": "CNC(=O)O/N=C/C(C)(C)S(C)=O", "note": "(stereo not given)", "Potency": "inactive"}
{"smiles": "CC(C)OC(=O)Nc1ccccc1", "Potency": "inactive"}
{"smiles": "OCCOCCO", "Potency": "inactive"}
{"smiles": "CC[N+](CC)(CC)CC", "Potency": "inactive"}
{"smiles": "c1ccc2c(c1)-c1cccc3cccc-2c13", "Potency": "inactive"}
{"smiles": "CCC(C)c1ccc(O)cc1", "note": "(stereo not given)", "Potency": "inactive"}
{"smiles": "O=C(Cl)c1ccccc1", "activity change, negative = inhibition": "8.77%"}
{"smiles": "COS(=O)(=O)c1ccc(C)cc1", "activity change, negative = inhibition": "-4.19%"}
{"smiles": "COc1ccc(C(CN(C)C)C2(O)CCCCC2)cc1", "note": "(stereo not given)", "Potency": "inactive"}
{"smiles": "Nc1cc(Cl)cc(C(=O)O)c1Cl", "Potency": "inactive"}
{"smiles": "Cc1ccc([N+](=O)[O-])cc1C", "Potency": "inactive"}
